LDHA block = qHTS assay for inhibitors of human lactate dehydrogenase; purified LDHA, NADH/diaphorase-resazurin fluorescence; hits give low values; L-lactate dehydrogenase A chain (Homo sapiens), P00338; AID 1347041, 2019; 480,000 compounds, 0.15% hits; activity change, % (values are at about 110 or 230 µM); in the data active = activity change below about -30%; inconclusive = mostly about -25% to -30%;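 note: plate controls were DMSO wells for no effect and wells without enzyme for full effect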
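Enzyme activity of human lactate dehydrogenase 5 (2 nM; 0.06 mM NADH, 0.2 mM pyruvate, 5 min, RT) is measured via a resazurin/diaphorase fluorescence readout of residual NADH.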
TDP1 cell CPT = qHTS for Inhibitors of human tyrosyl-DNA phosphodiesterase 1 (TDP1): qHTS in cells in presence of CPT. Potency, µM (doses to about 46.2 µM), for inactives: at the highest dose activity change, negative = growth inhibition, hits mostly inhibitors. 420,000 compounds, 12% hits. chicken DT40 Tdp1-/-;hTDP1 cells + 20 nM CPT, ATP luminescence, 48 h. AID 686979, 2013; note: potency is the fitted concentration of half-maximal effect; nearly all actives have a fitted effect of over 55% in size
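Cell growth measured by CellTiter-Glo luminescence after a minimum 48 h, 37 C compound exposure with 20 nM CPT in Tdp1-knockout DT40 cells stably expressing hTDP1, seeded 400/well; qHTS titration format.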
RORg inh = qHTS for inhibitors of ROR gamma transcriptional activity | Nuclear receptor ROR-gamma (Mus musculus), P51450 | Drosophila S2 Gal4-RORgamma UAS-luciferase reporter, 20 h | Potency, µM (doses to about 53.6 µM), for inactives: top-dose activity change, negative = inhibition, usual class: inhibitors | 310,000 compounds, 5.4% hits; note: potency is the fitted concentration of half-maximal effect; nearly all actives have a fitted effect of over 60% in size
Target sequence (P51450 whole entry, looked up, the tested form may be a part): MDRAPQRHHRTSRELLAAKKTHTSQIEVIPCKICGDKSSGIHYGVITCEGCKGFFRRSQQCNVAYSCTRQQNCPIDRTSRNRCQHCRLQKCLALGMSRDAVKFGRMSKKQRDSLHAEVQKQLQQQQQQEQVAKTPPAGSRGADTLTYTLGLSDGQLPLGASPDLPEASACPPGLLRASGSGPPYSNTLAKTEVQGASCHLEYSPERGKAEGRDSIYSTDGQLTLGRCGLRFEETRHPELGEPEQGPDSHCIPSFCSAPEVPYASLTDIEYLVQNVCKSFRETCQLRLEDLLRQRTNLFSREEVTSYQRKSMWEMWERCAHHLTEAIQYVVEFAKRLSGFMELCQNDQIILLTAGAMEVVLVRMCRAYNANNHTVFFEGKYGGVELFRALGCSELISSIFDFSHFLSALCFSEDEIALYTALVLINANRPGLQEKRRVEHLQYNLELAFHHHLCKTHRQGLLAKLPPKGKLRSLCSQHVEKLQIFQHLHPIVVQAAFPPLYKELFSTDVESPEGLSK
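Drosophila Schneider cells stably carrying a metallothionein-driven Gal4 DBD–ROR gamma fusion and a UAS-Photinus luciferase reporter were exposed to compound for 1 hr, then induced with copper sulfate (700 uM final) for 20 hr at ambient temperature before luminescence reading.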
DT40 TDP1 no CPT = qHTS for Inhibitors of human tyrosyl-DNA phosphodiesterase 1 (TDP1): qHTS in cells in absence of CPT; DT40 Tdp1-/- hTDP1 cells, no CPT, ATP luminescence, 48 h; Potency, µM (doses to about 46.2 µM), for the others: top-dose activity change, negative = growth inhibition, hits mostly inhibitors; 420,000 compounds, 15% hits; AID 686978, 2013; note: potency is the fitted concentration of half-maximal effect; nearly all actives have a fitted effect of over 55% in size
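Compound effects on proliferation are scored in DT40 Tdp1-/-;hTDP1 cells in the absence of CPT. ATP levels (CellTiter-Glo luminescence) are recorded after a ≥48 hr, 37 °C incubation.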
IL-1B inflam inh = qHTS for Inhibitors of Inflammasome Signaling: IL-1-beta AlphaLISA Primary Screen; AID 743279, 2014; THP-1 LPS/ATP IL-1B secretion, AlphaLISA, 16 h; hits give low values; 360,000 compounds, 4.7% hits; activity change, % at 57.5 µM; in the data active = activity change below about -50%; inconclusive = mostly about -30% to -49%
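THP-1 cells pretreated 1 hr with compounds (up to 57.5 uM final), then stimulated with LPS (250 ng/mL final) plus ATP (1.25 mM final); secreted IL-1B measured by AlphaLISA after 16 hr, decreased signal indicating inhibition.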
Gal4-VP16 FLuc = VP16 counterscreen qHTS for inhibitors of ROR gamma transcriptional activity | Drosophila S2 Gal4-VP16 UAS-luciferase, luminescence, 20 h | Potency, µM (titrated, usually from 53.6 µM), without a hit: at the highest dose activity, negative = inhibition, usual class: inhibitors | 310,000 compounds, 3.5% hits | AID 2546, 2010;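 note: Gal4-VP16 expression switched on by copper sulfate through the metallothionein promoter; potency is the fitted concentration of half-maximal effect; nearly all actives have a fitted effect of over 50% in size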
Numbers without * were called inactive; ? = inconclusive; · = no result shown. A selection: hits, their analogues and other compounds. The true share with any hit is near 18%. Unless noted, calls come from the whole dose curve; as a rule, active = well fitted curve in the direction sought with a large enough effect; inconclusive = small, poorly fitted or top-dose-only effect, or another doubt; inactive = no such curve, though single readings can be large; an effect the other way counts as inactive or inconclusive. Unless noted, % is set by controls: 0 for no effect and ±100 for the full control effect.

SMILES	LDHA block	TDP1 cell CPT	RORg inh	DT40 TDP1 no CPT	IL-1B inflam inh	Gal4-VP16 FLuc
COc1ccc(CNC(=O)Cn2c(=O)oc3cc(S(=O)(=O)N4CCC(C)CC4)ccc32)cc1	-2	8.2µM*	·	8.2µM*	·	·
COc1ccc(-c2ccc(=O)n(Cc3c(F)cccc3Cl)n2)cc1	-4	15µM*	0%	7.3µM*	4	2%
Cc1ccc(-c2noc(CCC(=O)NCC3CCN(Cc4cccc(C)c4)CC3)n2)cc1	-6	18µM*	-2%	?	-67*	?
CCCNC(=O)c1ccc(N2CCC3(CC2)CC(c2ccccc2)=NO3)c(NC(=O)c2ccco2)c1	-6	18µM*	33%	16µM*	-15	-6%
Fc1cccc(CCN2CCNC[C@@H]2c2ccccc2)c1	-3	?	·	?	0	·
CCOC(=O)c1cccc(Nc2nc(C(=O)OCC)nc3ccccc23)c1	-4	4.1µM*	·	3.3µM*	·	·
COCCC(=O)N1CCC(Oc2ccc(C(=O)NCCC3=CCCCC3)cc2)CC1	0	16µM*	7%	?	2	-6%
CN(Cc1ccccc1)C(=O)COC(=O)c1ccc(Cl)cc1N	-1	10µM*	10%	?	1	-1%
O=C(c1ccc(S(=O)(=O)N2CCCCCC2)cc1)N1CCCC(C(F)(F)F)C1 (stereo unspecified)	-5	?	·	?	13	·
CC12CC3(C)CC(C)(C1)CC(C(=O)NCC(=O)O)(C2)C3	-5	5%	28%	-6%	4	3%
CC(=O)O[C@@H]1[C@@H](O)[C@@H](O)[C@H](Oc2c(-c3ccc(O)cc3)oc3c(CC=C(C)C)c(O)cc(O)c3c2=O)O[C@H]1C	1	?	·	?	-9	·
CN(C)c1ccc(C(=S)N2CCN(Cc3ccccc3)CC2)cc1	-1	?	13µM*	?	-5	-4%
CCCc1[nH]nc2c1C(C1CCCCC1)C(C#N)=C(N)O2 (stereo unspecified)	-6	?	-3%	?	-95*	-27%
Cc1nc2ccccc2c(C)c1C(=O)OCC(=O)NCC1CCCO1 (stereo unspecified)	0	·	·	·	·	·
O=C1CC(C(=O)Nc2ccccc2)S/C(=N\N=C\c2ccco2)N1 (stereo unspecified)	-10	-6%	-20%	-1%	4	-15%
Cc1onc(-c2ccccc2)c1C(=O)NC(=S)NNC(=O)c1ccco1	-3	?	-33%	16µM*	94	8%
CCOC(=O)c1cc(C)n(CC2CCC(C(=O)Nc3cccc(C)c3)CC2)c1C (stereo unspecified)	-2	18µM*	·	?	·	·
CNc1sc2c(c1C#N)CCCC2	11	·	·	·	·	·
COc1cc(/C=C(/C#N)c2nc3ccccc3[nH]2)ccc1OCCC(C)C	-2	·	·	·	·	·
S=c1[nH]c(-c2ccc(Cl)cc2Cl)cs1	0	·	·	·	·	·
Fc1ccc(F)c(CNCCN2CCCC2)c1	-4	·	·	·	·	·
COc1cccc(-c2ccc(NC(=O)C3CCCN(Cc4ccccn4)C3)cc2)c1 (stereo unspecified)	-2	?	·	?	19	·
Cc1cccc(N2CCN(C(=O)CN3C(=O)COc4ccc(S(=O)(=O)N5CCCC5)cc43)CC2)c1C	0	·	·	·	·	·
COc1ccc2nc3c(c([Si](C)(C)C(C)(C)C)c2c1)Cn1c-3cccc1=O	·	·	13µM*	·	·	11µM*
Cc1ccc(-c2nc3cc(Cl)ccc3o2)cc1NC(=O)COc1ccccc1C	-5	8.9µM*	·	11µM*	·	·
SMILES	LDHA block	TDP1 cell CPT	RORg inh	DT40 TDP1 no CPT	IL-1B inflam inh	Gal4-VP16 FLuc
O=C(Nc1cccc(F)c1)c1cnc2sc(N3CCCC3)nn2c1=O	-8	2.3µM*	·	3.3µM*	·	·
CSCc1nnc(NC(=O)c2ccc(S(=O)(=O)N(C)C)cc2)o1	-4	?	2µM*	?	-17	5µM*
CC(C)N(C)C(=O)c1ccc(Cl)c(NC(=O)C2(C)CC2(Cl)Cl)c1 (stereo unspecified)	14	·	·	·	·	·
Cc1cc(C)cc(NC(=S)NNC=O)c1	0	·	·	·	·	·
CCN(c1ccccc1)S(=O)(=O)c1ccc(Oc2ccc(C(C)=O)cc2OC)nc1	-1	?	·	16µM*	14	·
Cc1ccc(C)c(N(CC(=O)N/N=C/c2ccc(-c3ccc([N+](=O)[O-])cc3)o2)S(=O)(=O)c2ccccc2)c1	-4	?	2%	?	-14	-6%
O=C(Nc1ccc2cc[nH]c2c1)c1csc(NC2CC2)n1	12	·	·	·	·	·
COc1ccc2nc(C)cc(Nc3ccc(N4CCOCC4)cc3)c2c1	-1	?	-22%	21µM*	·	0%
Cc1ccc(C(=O)Nc2ccc(-n3c(C)nc4ccccc4c3=O)cc2)cc1[N+](=O)[O-]	-2	9.2µM*	·	7.3µM*	·	·
Cc1cc(C(=O)N(Cc2ccc(C(N)=O)cc2)C2CC2)sc1C	-7	·	·	·	·	·
CC(=O)c1ccc(N2CCN(CC(O)COC(c3ccccc3)c3ccccc3C)CC2)cc1 (stereo unspecified)	-11	23µM*	13%	?	?	1%
O=C(Nc1ccccc1N1CCOCC1)c1cc(=O)[nH]c2ccccc12	-4	?	·	16µM*	6	·
N#Cc1c(N2CCN(CC(=O)Nc3ccccc3)CC2)nc(-c2ccco2)c2c1CCC2	0	·	·	·	·	·
CCCCCOc1nc2ccccc2nc1NS(=O)(=O)c1ccccc1	1	·	·	·	·	·
Oc1ccc(/C=N/NC(=S)Nc2cccnc2)c(O)c1	2	?	-36%	8.2µM*	-65*	?
CC1(C)CC(=O)C/C(=N/NC(=O)c2cccc(Br)c2)C1	-4	·	·	·	·	·
CCn1c(SCC(=O)Nc2cc(OC)ccc2OC)nnc1C1CCCCC1	1	29µM*	-19%	-25%	-24	-4%
Cc1ccc(OCC(=O)NCc2ccc(-c3nc4ncccc4o3)cc2)cc1	-16	·	·	·	·	·
Cc1cc(C(=O)CN2C(=O)NC3(CCCCC3)C2=O)c(C)n1-c1ccc2c(c1)OCO2	-3	?	?	21µM*	?	-30%
N#Cc1c(NCc2ccncc2)nc(-c2ccccc2)c2c1CCCC2	2	·	·	·	·	·
NC(Cc1ccc(C(F)(F)F)cc1)c1csc(NC(=O)Nc2ccccc2Cc2ccccc2)n1 (stereo unspecified)	-23	?	·	23µM*	-61*	·

High-throughput results from PubChem BioAssay.
